Screening results as filed in PubChem BioAssay.
USP1-UAF1 inh – inhibitors of human USP1/UAF1 deubiquitinase; Potency, µM (top dose mostly 57.1 µM), for the others: at the highest dose activity change, negative = inhibition, usual class: inhibitors; O94782; recombinant USP1/UAF1, Ub-Rhodamine cleavage fluorescence; 390,000 compounds, 0.23% hits; further: potency means the concentration at half of the fitted maximal effect; nearly all actives have a fitted effect of over 60% in size
Target sequence (O94782 whole entry, looked up): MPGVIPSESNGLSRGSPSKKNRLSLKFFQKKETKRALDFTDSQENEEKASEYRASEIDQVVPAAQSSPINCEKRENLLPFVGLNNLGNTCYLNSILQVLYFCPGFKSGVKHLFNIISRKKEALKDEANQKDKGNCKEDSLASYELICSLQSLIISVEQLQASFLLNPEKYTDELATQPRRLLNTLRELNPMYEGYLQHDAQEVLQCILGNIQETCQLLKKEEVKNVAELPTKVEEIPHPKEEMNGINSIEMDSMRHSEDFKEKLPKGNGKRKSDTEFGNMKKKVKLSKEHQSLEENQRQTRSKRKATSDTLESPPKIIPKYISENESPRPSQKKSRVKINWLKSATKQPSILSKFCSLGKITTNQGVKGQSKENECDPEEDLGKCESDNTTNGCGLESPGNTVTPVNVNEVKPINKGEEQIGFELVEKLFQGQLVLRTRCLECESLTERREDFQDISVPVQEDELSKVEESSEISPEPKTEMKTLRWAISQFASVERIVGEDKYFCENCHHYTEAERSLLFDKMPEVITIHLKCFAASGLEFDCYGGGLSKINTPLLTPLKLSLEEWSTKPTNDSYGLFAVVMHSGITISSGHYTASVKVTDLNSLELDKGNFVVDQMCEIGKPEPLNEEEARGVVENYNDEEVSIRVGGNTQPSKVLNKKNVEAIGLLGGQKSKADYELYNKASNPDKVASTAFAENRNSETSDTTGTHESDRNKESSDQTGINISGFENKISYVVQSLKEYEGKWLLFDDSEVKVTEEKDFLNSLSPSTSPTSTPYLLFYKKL
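High-throughput fluorogenic screen: 1nM USP1/UAF1 complex, Ub-Rho substrate 150nM final, 50mM HEPES pH 7.8 with 0.5mM EDTA, 0.1 mg/ml BSA, 1mM TCEP and 0.01% Tween-20.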
WRN helicase inh – WRN helicase (human) inhibition; 360,000 compounds, 0.46% hits; WRN helicase unwinding, fluorescent forked duplex, kinetic; Q14191; Potency, µM (highest dose often 114 µM), inactives show at the top dose activity change, negative = inhibition, most hits filed as inhibitors; further: potency means the concentration at half of the fitted maximal effect; nearly all actives have a fitted effect of over 55% in size
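Kinetic red-fluorescence monitoring (525/598 nm) tracks WRN helicase activity after 100 nM fluorophore-quencher forked duplex and 2 mM ATP are added to 20 nM enzyme pretreated 15 min at room temperature with compound.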
USP2a inh – USP2a (human) protease inhibition; USP2 core, Ub-CHOP2 coupled fluorogenic reporter, 485/531; Potency, µM (top dose mostly 38.3 µM), for inactives: at the highest dose activity change, negative = inhibition, most hits filed as inhibitors; 330,000 compounds, 0.01% hits; AID 463254;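 further: potency means the concentration at half of the fitted maximal effect; plate controls were DMSO wells for no effect and full inhibition by NEM control for full effect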
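Deubiquitinase activity read as fluorescence (485/531 nm) after Ub-CHOP2 cleavage activates the enterokinase reporter on its substrate; USP2 core 10nM, Ub-CHOP2 and substrate 25nM each, 30min compound preincubation then 60min RT; data normalized to NEM, curves fitted.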
PI5P4K alpha inh – blocks human PI5P4K alpha kinase activity | P48426 | PI5P4Kalpha enzyme, ADP-Glo luminescence, 60 min; hits give low values | max response, % | 330,000 compounds, 1.2% hits; active means max response of -50% or lower; inconclusive means between -30% and -50%; inactive means -30% or higher; further: value at the top dose of about 77 µM
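Enzyme plus substrate dispensed, test compounds pinned in, then ATP (5 microM final) added. After 60 min at RT, ADP-Glo reagent 1 for 45 min and reagent 2 for 30 min preceded luminescence imaging.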
PLK1 PBD block – inhibitors of human PLK1 polo-box domain binding; P53350; Plk1 PBD binding of FITC phosphopeptide, fluorescence polarization; Potency, µM, for the others: max response, negative = inhibition, usual class: inhibitors; 360,000 compounds, 2.8% hits; AID 720504; further: potency means the concentration at half of the fitted maximal effect; series mostly up to about 57 µM; nearly all actives have a fitted effect of over 65% in size
TbPYK confirm – confirmation of Trypanosoma brucei pyruvate kinase inhibitors; shares compounds with PLK1 PBD block; recombinant TbPYK, Kinase-Glo ATP luminescence; Potency, µM (series often up to 76.9 µM), for inactives: at the highest dose activity change, negative = inhibition, usual class: inhibitors; 890 compounds, 67% hits; AID 720569; further: potency means the concentration at half of the fitted maximal effect; nearly all actives have a fitted effect of over 70% in size
TbPYK ADP-Glo – inhibits T. brucei pyruvate kinase in orthogonal ADP-Glo assay. shares compounds with PLK1 PBD block. recombinant TbPYK, ADP-Glo luminescence, 60 min. Potency, µM (top dose mostly 76.9 µM), inactives show at the highest dose activity change, negative = inhibition, usual class: inhibitors. 890 compounds, 62% hits. AID 720584; further: potency means the concentration at half of the fitted maximal effect; nearly all actives have a fitted effect of over 75% in size
Numbers without * were called inactive; ? = inconclusive; . = not tested or not shown. A selection: hits, their analogues and other compounds. The true share with any hit is near 3.3%. Unless noted, the call rests on the fitted dose curve; in most records, active means well fitted curve in the direction sought with a large enough effect; inconclusive means small, poorly fitted or top-dose-only effect, or another doubt; inactive means no such curve, though single readings can be large; an effect the other way counts as inactive or inconclusive. Unless noted, on the % scale 0 is the no-effect control and ±100 the full control effect.

SMILES | USP1-UAF1 inh | WRN helicase inh | USP2a inh | PI5P4K alpha inh | PLK1 PBD block | TbPYK confirm | TbPYK ADP-Glo
CC1(C)CC2CCC(O)C2C(CCO)N1 (configuration not stated) | -16% | -14% | . | -2 | 2% | . | .
COc1cc(C=C2C(=O)NC(=O)NC2=O)cc(OC)c1OC | -20% | 1% | 1% | ? | 11µM* | 14µM* | 28µM*
CN(C)c1ccc(/C=C/C=C2/C(=O)NC(=O)N(c3ccccc3)C2=O)cc1 | -26% | 18µM* | 0% | -78* | ? | 25µM* | 7%
CCN(CC)C(=O)c1ccc(NC(=O)CCn2nc(-c3ccc(Cl)cc3)c3ccccc3c2=O)cc1 | -3% | . | . | . | . | . | .
COc1ccc(S(=O)(=O)N2CCOCC2)cc1NC(=O)COC(=O)Cc1ccccc1 | 2% | -5% | 4% | 5 | -11% | . | .
CCc1ccc(N2C(=O)NC(=O)/C(=C\c3cccn3CCOc3ccc(C(C)C)cc3)C2=O)cc1 | -14% | 2% | -1% | -23 | -7% | . | .
COC(=O)C1=C(C(=O)OC)SC2(S1)C(C(=O)OC)=C(C(=O)OC)Sc1c2ssc1=O | -18% | 13µM* | . | ? | 1.2µM* | 11µM* | 14µM*
CCN(CC)c1ccc(C=C2C(=O)NC(=S)NC2=O)cc1 | -18% | -17% | 6% | -62* | 2.7µM* | 16µM* | 14µM*
CC1CN1c1cc2c(c3c1ccn3C)C1CCC2C1 (configuration not stated) | . | -6% | . | 4 | -2% | . | .
C[N+]12CCC(CC1)C(=C(c1ccccc1)c1ccccc1)C2 | -5% | -5% | -6% | -16 | -16% | 25µM* | 40µM*
Cc1ccc(N2C(=O)NC(=O)/C(=C\c3ccoc3)C2=O)cc1 | -31% | ? | ? | ? | ? | ? | ?
CCN1CCN(c2ccc([N+](=O)[O-])cc2C=C2C(=O)NC(=O)NC2=O)CC1 | -16% | -30% | 0% | -27 | 11µM* | 20µM* | ?
O=C1NC(=O)N(c2ccccc2)C(=O)/C1=C/c1ccc2c(c1)Cc1ccccc1-2 | . | . | 0% | . | . | . | .
CCOP(=O)(OCC)C(O)c1ccccc1 (configuration not stated) | -3% | 1% | 3% | 1 | -4% | . | .
COc1cc(/C=C2\C(=O)NC(=O)N(c3ccccc3)C2=O)c([N+](=O)[O-])cc1OC | -21% | ? | 1% | -28 | 12µM* | 16µM* | 35µM*
Cc1ccccc1Cn1cccc(C(=O)Nc2cc(Cl)ccc2C#N)c1=O | -2% | . | . | . | . | . | .
CCCCn1c(=O)c(C(=O)NCc2ccco2)c(O)c2ccccc21 | -14% | 4% | 0% | 9 | -7% | . | .
O=C1NC(=O)C(=Cc2cccc(OCCOc3ccccc3)c2)C(=O)N1 | -10% | -23% | 1% | -52* | 2.7µM* | ? | ?
c1ccc(-c2nc(N3CCOCC3)s[n+]2-c2ccccc2)cc1 | -3% | ? | -1% | -67* | 1.1µM* | 0.16µM* | 0.71µM*
COC(=O)C1=C(c2cc3ccccc3s2)C[C@@H]2CC[C@H]1N2C(=O)NC1CCCCC1 | -29% | -11% | . | 8 | -4% | . | .
CC1CCN(C(CC(=O)c2ccccc2)C(=O)c2ccccc2)CC1 (configuration not stated) | ? | 7.9µM* | . | ? | ? | 20µM* | 13µM*
CN(C)c1ccc(CCN2CCOCC2)cc1 | -21% | 0% | 1% | 2 | -2% | . | .
O=C(O)CCC(=O)NCCC1=c2ccccc2=N/C1=C\c1c(O)n(Cc2ccc(F)cc2)c(=S)[nH]c1=O | -10% | 79µM* | -1% | -85* | 1.2µM* | 4.5µM* | 14µM*
